In PMC7862700, “An all-to-all approach to the identification of sequence-specific readers for epigenetic DNA modifications on cytosine”:

How the values were obtained:
Assay in all cases: DAPPL (digital affinity profiling via proximity ligation, sequencing); 10 mM Tris-HCl pH 7.5, 50 mM NaCl, 1 mM DTT, 4% glycerol, room temperature, 30 min; GST-TFs on glutathione beads, 16-mer random dsDNA library, 0.1% formaldehyde crosslink after washing; high values mean tight binding
FEV = biological target: T1, FEV (Homo sapiens, UniProt Q99581 1-238); settings: protein: recombinant; tags: N-terminal GST; dsDNA, one strand shown
T1 sequence: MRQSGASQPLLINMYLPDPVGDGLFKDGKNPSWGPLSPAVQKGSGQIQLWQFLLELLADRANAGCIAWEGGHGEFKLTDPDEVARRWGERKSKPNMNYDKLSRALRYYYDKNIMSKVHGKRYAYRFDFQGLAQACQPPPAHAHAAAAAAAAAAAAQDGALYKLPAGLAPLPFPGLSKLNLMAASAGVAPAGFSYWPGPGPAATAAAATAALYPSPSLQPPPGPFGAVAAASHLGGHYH
Summary of the method: (§1)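 After expression in yeast as GST fusions, human transcription factors were bound to glutathione beads, DNA-barcoded and mixed with a tag-only sample. The pools were incubated with 200 nmole of a 16-mer random double-stranded DNA library in Tris/NaCl/DTT/glycerol buffer (30 min, room temperature), washed and crosslinked with 0.1% formaldehyde. Proximity ligation with BsaI/T4 ligase ran for 1 h at 37 °C, before PCR amplification and sequencing on an Illumina NextSeq500. Binding signal is a hexamer's read frequency for a factor divided by its frequency for the tag-only sample.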

ETV5 = ETV5 (Homo sapiens, UniProt P41161 1-510); settings: protein: recombinant; tags: N-terminal GST; dsDNA, one strand shown
Summary of the method: as §1

HSF1 = HSF1 (Homo sapiens, UniProt Q00613 1-529); settings: protein: recombinant; tags: N-terminal GST; chain copies: 3; dsDNA, one strand shown
Summary of the method: as §1

SPIC = biological target: T2, SPIC (Homo sapiens, UniProt Q8N5J4 1-248); settings: protein: recombinant; tags: N-terminal GST; dsDNA, one strand shown
T2 sequence: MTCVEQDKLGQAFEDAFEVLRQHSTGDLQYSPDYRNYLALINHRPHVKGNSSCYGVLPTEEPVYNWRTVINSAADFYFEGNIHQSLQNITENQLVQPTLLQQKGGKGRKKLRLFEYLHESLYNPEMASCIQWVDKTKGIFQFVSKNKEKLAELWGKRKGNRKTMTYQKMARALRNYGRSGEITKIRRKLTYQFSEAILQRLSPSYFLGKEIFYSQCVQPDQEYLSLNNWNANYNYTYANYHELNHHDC
Summary of the method: as §1

ELF4 = ELF4 (Homo sapiens, UniProt Q99607 1-663); settings: protein: recombinant; tags: N-terminal GST; dsDNA, one strand shown
Summary of the method: as §1

ELK4 = biological target: T3, ELK4 (Homo sapiens, UniProt P28324-2 1-405); settings: protein: recombinant; tags: N-terminal GST; dsDNA, one strand shown
T3 sequence: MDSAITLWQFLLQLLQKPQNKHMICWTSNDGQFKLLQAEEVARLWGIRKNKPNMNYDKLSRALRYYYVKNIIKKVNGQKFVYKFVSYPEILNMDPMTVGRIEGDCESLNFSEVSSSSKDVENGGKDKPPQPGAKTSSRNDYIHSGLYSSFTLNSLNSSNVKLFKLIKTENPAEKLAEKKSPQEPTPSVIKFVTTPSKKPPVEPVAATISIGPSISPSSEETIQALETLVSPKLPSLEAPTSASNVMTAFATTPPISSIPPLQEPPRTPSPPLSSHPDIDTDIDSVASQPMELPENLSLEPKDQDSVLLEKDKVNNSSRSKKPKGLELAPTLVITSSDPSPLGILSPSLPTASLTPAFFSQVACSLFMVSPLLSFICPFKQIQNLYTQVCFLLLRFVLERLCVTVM
Summary of the method: as §1

ETV2 = biological target: T4, ETV2 (Homo sapiens, UniProt O00321 1-342); settings: protein: recombinant; tags: N-terminal GST; dsDNA, one strand shown
T4 sequence: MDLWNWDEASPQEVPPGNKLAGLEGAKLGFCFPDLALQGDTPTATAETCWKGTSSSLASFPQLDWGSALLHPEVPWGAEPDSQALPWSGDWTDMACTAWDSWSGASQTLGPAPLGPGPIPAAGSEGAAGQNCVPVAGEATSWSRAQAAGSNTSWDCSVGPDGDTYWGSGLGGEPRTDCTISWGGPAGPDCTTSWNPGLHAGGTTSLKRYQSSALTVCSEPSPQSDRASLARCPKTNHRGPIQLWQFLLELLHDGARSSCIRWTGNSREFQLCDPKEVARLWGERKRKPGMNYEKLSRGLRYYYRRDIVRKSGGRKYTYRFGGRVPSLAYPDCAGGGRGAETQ
Summary of the method: as §1

ELF3 = biological target: T5, ELF3 (Homo sapiens, UniProt P78545 1-371); settings: protein: recombinant; tags: N-terminal GST; dsDNA, one strand shown
T5 sequence: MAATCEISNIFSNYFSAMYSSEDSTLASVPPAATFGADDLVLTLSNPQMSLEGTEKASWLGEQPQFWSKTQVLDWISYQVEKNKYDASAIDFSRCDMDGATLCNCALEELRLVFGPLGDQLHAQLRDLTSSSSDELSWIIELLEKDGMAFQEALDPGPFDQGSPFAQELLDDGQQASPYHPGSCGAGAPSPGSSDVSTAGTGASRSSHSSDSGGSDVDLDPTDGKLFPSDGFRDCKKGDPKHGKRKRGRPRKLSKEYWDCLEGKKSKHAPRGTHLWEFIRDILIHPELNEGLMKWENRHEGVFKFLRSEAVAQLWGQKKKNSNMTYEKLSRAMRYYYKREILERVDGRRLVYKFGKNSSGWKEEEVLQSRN
Summary of the method: as §1

CRX = CRX (Homo sapiens, UniProt O43186 1-299); settings: protein: recombinant; tags: N-terminal GST; dsDNA, one strand shown
Summary of the method: as §1

ETV1 = ETV1 (Homo sapiens, UniProt P50549 1-477); settings: protein: recombinant; tags: N-terminal GST; dsDNA, one strand shown
Summary of the method: as §1

ERF = biological target: T6, ERF (Homo sapiens, UniProt P50548 1-548); settings: protein: recombinant; tags: N-terminal GST; dsDNA, one strand shown
T6 sequence: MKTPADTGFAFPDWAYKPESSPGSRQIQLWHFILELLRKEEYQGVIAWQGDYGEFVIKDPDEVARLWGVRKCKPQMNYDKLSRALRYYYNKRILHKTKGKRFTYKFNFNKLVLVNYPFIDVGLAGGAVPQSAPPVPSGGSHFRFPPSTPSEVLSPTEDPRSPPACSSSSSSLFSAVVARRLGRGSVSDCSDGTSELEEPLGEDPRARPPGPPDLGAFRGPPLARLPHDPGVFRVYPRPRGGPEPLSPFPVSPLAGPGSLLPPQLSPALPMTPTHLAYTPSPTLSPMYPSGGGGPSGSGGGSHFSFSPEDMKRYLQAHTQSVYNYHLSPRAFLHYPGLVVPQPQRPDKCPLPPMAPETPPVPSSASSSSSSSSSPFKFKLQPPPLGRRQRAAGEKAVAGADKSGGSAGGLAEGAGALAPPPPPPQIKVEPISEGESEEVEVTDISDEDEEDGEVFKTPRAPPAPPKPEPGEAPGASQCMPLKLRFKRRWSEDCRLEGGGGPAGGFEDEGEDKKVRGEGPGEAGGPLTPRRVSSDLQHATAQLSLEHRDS
Summary of the method: as §1

ETV3L = biological target: T7, ETV3L (Homo sapiens, UniProt Q6ZN32 1-361); settings: protein: recombinant; tags: N-terminal GST; dsDNA, one strand shown
T7 sequence: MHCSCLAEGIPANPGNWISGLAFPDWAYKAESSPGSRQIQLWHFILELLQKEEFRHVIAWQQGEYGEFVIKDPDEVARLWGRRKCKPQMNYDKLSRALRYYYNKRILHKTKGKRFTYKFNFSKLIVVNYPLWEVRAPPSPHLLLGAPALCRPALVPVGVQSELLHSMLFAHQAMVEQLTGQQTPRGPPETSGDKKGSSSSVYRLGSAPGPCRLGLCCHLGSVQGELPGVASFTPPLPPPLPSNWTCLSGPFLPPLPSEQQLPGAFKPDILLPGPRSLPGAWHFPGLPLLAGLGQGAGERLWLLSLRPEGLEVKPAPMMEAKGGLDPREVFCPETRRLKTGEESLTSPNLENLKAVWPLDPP
Summary of the method: as §1

ETS2 = biological target: T8, ETS2 (Homo sapiens, UniProt P15036 1-469); settings: protein: recombinant; tags: N-terminal GST; dsDNA, one strand shown
T8 sequence: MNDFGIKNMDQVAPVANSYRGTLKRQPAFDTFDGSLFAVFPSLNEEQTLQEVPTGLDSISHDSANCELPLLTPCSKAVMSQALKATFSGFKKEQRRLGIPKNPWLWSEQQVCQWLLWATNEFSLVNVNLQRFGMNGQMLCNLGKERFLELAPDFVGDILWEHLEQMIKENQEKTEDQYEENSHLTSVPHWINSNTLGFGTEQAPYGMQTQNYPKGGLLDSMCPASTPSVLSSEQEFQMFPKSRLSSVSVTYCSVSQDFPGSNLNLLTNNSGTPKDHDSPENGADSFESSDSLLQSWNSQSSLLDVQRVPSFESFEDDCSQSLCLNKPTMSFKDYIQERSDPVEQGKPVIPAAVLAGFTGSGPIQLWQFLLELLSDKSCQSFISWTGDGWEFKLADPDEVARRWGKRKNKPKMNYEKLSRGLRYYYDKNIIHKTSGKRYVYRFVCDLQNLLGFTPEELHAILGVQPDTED
Summary of the method: as §1

SPDEF = biological target: T9, SPDEF (Homo sapiens, UniProt O95238 1-335); settings: protein: recombinant; tags: N-terminal GST; dsDNA, one strand shown
T9 sequence: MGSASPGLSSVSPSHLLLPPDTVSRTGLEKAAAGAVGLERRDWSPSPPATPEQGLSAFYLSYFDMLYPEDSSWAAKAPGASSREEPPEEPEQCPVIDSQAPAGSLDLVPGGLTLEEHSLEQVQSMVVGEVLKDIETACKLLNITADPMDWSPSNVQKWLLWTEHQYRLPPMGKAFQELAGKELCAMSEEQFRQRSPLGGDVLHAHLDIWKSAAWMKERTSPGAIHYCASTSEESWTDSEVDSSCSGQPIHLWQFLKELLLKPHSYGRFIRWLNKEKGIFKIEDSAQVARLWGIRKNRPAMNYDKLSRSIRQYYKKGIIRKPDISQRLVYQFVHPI
Summary of the method: as §1

ETV7 = biological target: T10, ETV7 (Homo sapiens, UniProt Q9Y603 1-341); settings: protein: recombinant; tags: N-terminal GST; dsDNA, one strand shown
T10 sequence: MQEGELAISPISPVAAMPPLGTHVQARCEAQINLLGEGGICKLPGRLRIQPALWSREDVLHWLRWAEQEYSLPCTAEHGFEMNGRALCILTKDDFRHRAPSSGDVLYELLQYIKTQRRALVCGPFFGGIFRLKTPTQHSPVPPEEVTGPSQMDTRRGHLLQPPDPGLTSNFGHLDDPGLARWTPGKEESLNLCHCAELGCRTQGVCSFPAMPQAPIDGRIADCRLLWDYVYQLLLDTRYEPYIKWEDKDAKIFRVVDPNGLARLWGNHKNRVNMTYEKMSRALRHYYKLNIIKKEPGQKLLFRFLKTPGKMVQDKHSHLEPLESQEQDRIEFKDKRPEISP
Summary of the method: as §1

ELF5 = biological target: T11, ELF5 (Homo sapiens, UniProt Q9UKW6-2 1-255); settings: protein: recombinant; tags: N-terminal GST; dsDNA, one strand shown
T11 sequence: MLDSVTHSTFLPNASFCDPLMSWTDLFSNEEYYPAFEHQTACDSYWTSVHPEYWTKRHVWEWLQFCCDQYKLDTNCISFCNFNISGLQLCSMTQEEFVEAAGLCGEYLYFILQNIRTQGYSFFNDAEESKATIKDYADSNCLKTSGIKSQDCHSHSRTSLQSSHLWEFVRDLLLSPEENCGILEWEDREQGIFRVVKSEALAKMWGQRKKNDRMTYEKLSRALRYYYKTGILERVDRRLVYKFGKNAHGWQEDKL
Summary of the method: as §1

ETV3 = biological target: T12, ETV3 (Homo sapiens, UniProt P41162-2 1-143); settings: protein: recombinant; tags: N-terminal GST; dsDNA, one strand shown
T12 sequence: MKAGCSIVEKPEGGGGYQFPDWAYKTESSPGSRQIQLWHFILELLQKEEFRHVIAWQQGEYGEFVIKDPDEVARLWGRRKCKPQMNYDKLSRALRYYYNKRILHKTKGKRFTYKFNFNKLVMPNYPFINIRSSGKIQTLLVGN
Summary of the method: as §1

ETV6 = ETV6 (Homo sapiens, UniProt P41212 1-452); settings: protein: recombinant; tags: N-terminal GST; dsDNA, one strand shown
Summary of the method: as §1

Sequence of CRX (O43186 whole entry): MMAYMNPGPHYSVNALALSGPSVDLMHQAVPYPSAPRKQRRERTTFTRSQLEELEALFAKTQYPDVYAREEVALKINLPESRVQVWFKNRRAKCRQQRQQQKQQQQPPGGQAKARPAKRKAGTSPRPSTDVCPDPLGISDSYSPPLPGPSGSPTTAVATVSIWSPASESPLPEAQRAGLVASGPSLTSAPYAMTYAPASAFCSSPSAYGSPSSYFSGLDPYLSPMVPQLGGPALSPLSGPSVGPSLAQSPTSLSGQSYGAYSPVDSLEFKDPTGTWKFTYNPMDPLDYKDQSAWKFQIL
Sequence of ETV6 (P41212 whole entry): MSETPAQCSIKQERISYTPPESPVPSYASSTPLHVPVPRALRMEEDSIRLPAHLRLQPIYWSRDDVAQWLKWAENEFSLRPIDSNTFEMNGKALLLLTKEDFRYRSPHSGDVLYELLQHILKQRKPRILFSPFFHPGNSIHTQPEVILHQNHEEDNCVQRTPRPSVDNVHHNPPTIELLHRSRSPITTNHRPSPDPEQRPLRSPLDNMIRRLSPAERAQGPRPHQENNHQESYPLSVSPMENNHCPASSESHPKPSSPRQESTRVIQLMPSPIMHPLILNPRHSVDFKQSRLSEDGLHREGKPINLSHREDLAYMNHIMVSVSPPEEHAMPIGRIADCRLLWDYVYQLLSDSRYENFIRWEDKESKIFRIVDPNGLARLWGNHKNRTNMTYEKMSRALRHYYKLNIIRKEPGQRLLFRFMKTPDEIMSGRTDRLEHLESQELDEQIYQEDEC
Sequence of ELF4 (Q99607 whole entry): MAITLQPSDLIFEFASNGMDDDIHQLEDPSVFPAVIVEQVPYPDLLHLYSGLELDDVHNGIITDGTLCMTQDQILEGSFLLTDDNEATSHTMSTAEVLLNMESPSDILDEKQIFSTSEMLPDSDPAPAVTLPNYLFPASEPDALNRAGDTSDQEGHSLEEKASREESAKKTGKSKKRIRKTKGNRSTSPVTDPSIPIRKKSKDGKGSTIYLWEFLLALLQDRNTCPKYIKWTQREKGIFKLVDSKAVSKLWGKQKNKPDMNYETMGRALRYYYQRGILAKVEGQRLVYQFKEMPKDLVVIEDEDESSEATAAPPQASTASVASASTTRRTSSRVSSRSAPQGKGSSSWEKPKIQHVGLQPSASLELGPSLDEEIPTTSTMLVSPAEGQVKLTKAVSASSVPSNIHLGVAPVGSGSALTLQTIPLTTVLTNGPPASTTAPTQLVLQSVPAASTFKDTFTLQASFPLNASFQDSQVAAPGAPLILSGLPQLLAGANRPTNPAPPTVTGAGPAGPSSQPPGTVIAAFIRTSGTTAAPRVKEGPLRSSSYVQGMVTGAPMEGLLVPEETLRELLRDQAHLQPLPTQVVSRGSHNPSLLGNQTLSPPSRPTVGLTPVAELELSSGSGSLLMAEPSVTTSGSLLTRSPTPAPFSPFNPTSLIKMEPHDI
Sequence of HSF1 (Q00613 whole entry): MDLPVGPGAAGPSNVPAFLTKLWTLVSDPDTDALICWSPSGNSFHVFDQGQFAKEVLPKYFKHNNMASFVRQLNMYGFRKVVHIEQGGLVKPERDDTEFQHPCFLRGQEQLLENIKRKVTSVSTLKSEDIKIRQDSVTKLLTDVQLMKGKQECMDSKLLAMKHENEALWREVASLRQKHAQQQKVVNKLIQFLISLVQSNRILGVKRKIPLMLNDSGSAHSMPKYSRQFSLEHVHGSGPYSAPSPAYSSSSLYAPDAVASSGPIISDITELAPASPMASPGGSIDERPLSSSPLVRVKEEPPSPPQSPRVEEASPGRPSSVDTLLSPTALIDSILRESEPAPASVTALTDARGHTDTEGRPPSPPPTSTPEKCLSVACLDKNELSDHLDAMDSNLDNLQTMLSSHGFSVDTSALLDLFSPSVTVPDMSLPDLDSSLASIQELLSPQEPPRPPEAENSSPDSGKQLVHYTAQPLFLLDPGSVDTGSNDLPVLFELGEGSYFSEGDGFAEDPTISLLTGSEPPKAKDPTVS
Sequence of ETV1 (P50549 whole entry): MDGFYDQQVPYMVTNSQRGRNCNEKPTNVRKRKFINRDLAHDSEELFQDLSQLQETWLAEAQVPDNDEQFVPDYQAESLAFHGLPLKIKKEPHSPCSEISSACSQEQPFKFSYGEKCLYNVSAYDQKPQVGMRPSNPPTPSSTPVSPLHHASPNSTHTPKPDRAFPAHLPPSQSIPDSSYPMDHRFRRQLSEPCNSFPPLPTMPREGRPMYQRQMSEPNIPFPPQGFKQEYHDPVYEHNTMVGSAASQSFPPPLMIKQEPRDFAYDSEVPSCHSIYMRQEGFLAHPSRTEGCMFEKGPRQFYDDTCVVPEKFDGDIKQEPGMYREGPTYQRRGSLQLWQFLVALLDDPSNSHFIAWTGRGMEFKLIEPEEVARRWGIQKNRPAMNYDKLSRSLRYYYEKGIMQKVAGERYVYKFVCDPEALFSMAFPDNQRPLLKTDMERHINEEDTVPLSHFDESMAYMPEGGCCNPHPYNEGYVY
Sequence of ETV5 (P41161 whole entry): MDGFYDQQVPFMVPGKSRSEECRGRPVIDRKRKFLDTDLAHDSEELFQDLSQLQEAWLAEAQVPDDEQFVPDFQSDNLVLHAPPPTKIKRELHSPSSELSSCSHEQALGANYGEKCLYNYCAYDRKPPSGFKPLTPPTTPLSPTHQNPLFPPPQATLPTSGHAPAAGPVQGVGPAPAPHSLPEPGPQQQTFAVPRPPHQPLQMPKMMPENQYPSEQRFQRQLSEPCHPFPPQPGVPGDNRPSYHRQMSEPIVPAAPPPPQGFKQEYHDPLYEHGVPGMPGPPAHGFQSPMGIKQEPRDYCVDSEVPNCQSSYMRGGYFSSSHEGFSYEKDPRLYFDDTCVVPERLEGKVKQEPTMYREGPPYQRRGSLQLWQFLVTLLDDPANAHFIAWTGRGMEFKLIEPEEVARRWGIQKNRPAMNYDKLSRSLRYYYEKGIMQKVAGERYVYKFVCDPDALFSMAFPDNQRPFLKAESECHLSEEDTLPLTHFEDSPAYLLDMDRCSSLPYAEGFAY

With TTCTTC the binding signal (FEV) was 1.66 fold enrichment (6-mer frequency, TF over GST control), the binding signal (ETV5) was 1.87 fold enrichment (6-mer frequency, TF over GST control) and the binding signal (HSF1) was 2.07 fold enrichment (6-mer frequency, TF over GST control). For the same sequence, the binding signal (SPIC) was 1.74 fold enrichment (6-mer frequency, TF over GST control), the binding signal (ELF4) was 1.81 fold enrichment (6-mer frequency, TF over GST control) and the binding signal (ELK4) was 1.69 fold enrichment (6-mer frequency, TF over GST control). The binding signal (ETV2) was 1.83 fold enrichment (6-mer frequency, TF over GST control), the binding signal (ELF3) was 1.74 fold enrichment (6-mer frequency, TF over GST control) and the binding signal (CRX) was 1.44 fold enrichment (6-mer frequency, TF over GST control). The binding signal (ETV1) was 1.9 fold enrichment (6-mer frequency, TF over GST control), the binding signal (ERF) was 1.78 fold enrichment (6-mer frequency, TF over GST control) and the binding signal (ETV3L) was 1.83 fold enrichment (6-mer frequency, TF over GST control). The binding signal (ETS2) was 1.7 fold enrichment (6-mer frequency, TF over GST control), the binding signal (SPDEF) was 1.72 fold enrichment (6-mer frequency, TF over GST control) and the binding signal (ETV7) was 1.7 fold enrichment (6-mer frequency, TF over GST control). The binding signal (ELF5) was 2.02 fold enrichment (6-mer frequency, TF over GST control), the binding signal (ETV3) was 1.8 fold enrichment (6-mer frequency, TF over GST control) and the binding signal (ETV6) was 1.93 fold enrichment (6-mer frequency, TF over GST control).
